Source: PubChem (National Center for Advancing Translational Sciences (NCATS))
Shown are actives, neighbours in structure and some others; about 8% of the full set was active somewhere.
HCMV antiviral – blocks human cytomegalovirus replication; hit rate 4.5% among 410,000; activity change, negative = inhibition, % at 57.5 µM; HFF cells, HCMV-luciferase reporter, 72 h; hits give low values; in the data active means activity change below about -60%; inconclusive means no clear call, values can overlap the other calls; inactive means above about -39%; further: on the % scale 0 is the no-effect control and ±100 the full control effect
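Steps: HFFs plated, 16 h 37C; compounds added; HCMV-luciferase added to MOI 1 PFU/cell; 72 h 37C; OneGlo reagent, 5 min room temperature; luminescence read, normalized to controls.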
SARS PLpro yeast – inhibitors of SARS-CoV papain-like protease in yeast; S. cerevisiae expressing SARS-CoV PLpro, growth rescue; Potency, µM (top dose mostly 32.9 µM), for inactives: at the highest dose activity, positive = growth rescue, actives largely listed as activators; hit rate 0.19% among 330,000; AID 485353; calls by dose curve; further: potency means the concentration at half of the fitted maximal effect; 0% is about no effect; nearly all actives have a fitted effect of over 55% in size
Marburg entry inh – inhibitors of Marburg virus binding or cell entry. hit rate 1.8% among 300,000. Marburg virus pseudotyped entry inhibition, cell reporter. AID 540276. Potency, µM (series often up to 37.8 µM), inactives show top-dose activity change, negative = inhibition, hits mostly inhibitors; calls by dose curve; tested in HEK293 cells; further: potency means the concentration at half of the fitted maximal effect; on the % scale 0 is the no-effect control and ±100 the full control effect
FMDV antiviral – foot and mouth disease virus antiviral activity | FMDV antiviral cell-based qHTS | Potency, µM (top dose mostly 57.9 µM), for the others: at the highest dose activity change, negative = inhibition, hits mostly inhibitors | hit rate 1.2% among 410,000 | AID 1159524; calls by dose curve; tested in HEK293T cells; further: read-out not given here; potency means the concentration at half of the fitted maximal effect; on the % scale 0 is the no-effect control and ±100 the full control effect; nearly all actives have a fitted effect of over 45% in size
HCV inhibitor – blocks hepatitis C virus | Huh7.5.1 HCVcc-Cre infection, luciferase reporter, 44 h | Potency, µM (highest dose often 41.8 µM), for inactives: at the highest dose activity change, negative = inhibition, hits mostly inhibitors | hit rate 3.4% among 340,000; active means well fitted inhibition curve with a large enough effect; inconclusive means small, poorly fitted or top-dose-only effect, or another doubt; inactive means no such curve, though single readings can be large or run the other way; further: potency means the concentration at half of the fitted maximal effect; on the % scale 0 is the no-effect control and ±100 the full control effect
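Whole-lifecycle infectious HCVcc-Cre system; cells 1,000/well, compound then virus (~0.5 moi) added 4 h after plating, 44 h culture. Luciferase read 15 sec following 15 min substrate incubation, room temp.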
LASV entry inh – inhibitors of Lassa virus binding or cell entry. Lassa virus pseudotype entry inhibition, cell reporter. Potency, µM (highest dose often 37.9 µM), for the others: top-dose activity change, negative = inhibition, hits mostly inhibitors. hit rate 1.2% among 300,000. AID 540256; calls by dose curve; tested in HEK293 cells; further: potency means the concentration at half of the fitted maximal effect; on the % scale 0 is the no-effect control and ±100 the full control effect; nearly all actives have a fitted effect of over 50% in size
An asterisk follows results filed as active; ? = inconclusive; nt = not tested or not shown; [ ] = another dose, or the depositor's remark.

SMILES	HCMV antiviral	SARS PLpro yeast	Marburg entry inh	FMDV antiviral	HCV inhibitor	LASV entry inh
C=CCn1c(SCc2csc(C)n2)nc2sc3c(c2c1=O)CCCC3	-22.1	-11.1%	?	?	?	5.01µM*
CC(C)c1ccc(NC(=O)c2cc(S(=O)(=O)NCc3ccccc3Cl)ccc2F)cc1	-81.6*	nt	nt	7.4%	nt	?
O=C(c1ccco1)N(CCC(c1ccccc1)c1ccco1)Cc1ccco1 (stereo not drawn)	11.5	-8.6%	?	?	24.7%	-28.9%
COC1=C[C@H](C(=O)NCc2ccc(Cl)cc2)C(C)C(c2ccccc2)CC1=O (stereo partly drawn)	nt	nt	-1.4%[14.2 µM]	nt	nt	nt
O=C(Nc1sc2c(c1C(=O)O)CCCCC2)c1ccco1	61.4	-20.1%	?	-32.7%	18.5%	?
O=c1cc(CN2CCN(C/C=C/c3ccccc3)CC2)c2cc(O)c(-c3ccccc3)cc2o1	-5.0	-21.8%	-2.0%	-22.7%	?	-16.4%
Cc1ccc(C)c(CN2C(=O)c3ccccc3S(=O)c3ccc(C(=O)N4CCN(c5cccc(Cl)c5)CC4)cc32)c1 (stereo not drawn)	-31.6	nt	?	?	nt	?
COCCCNc1nnc(Cc2ccc(Cl)cc2)c(=O)[nH]1	-74.9*	1.3%	nt	-27.9%	-1.9%	nt
COC(=O)C1=C(c2ccc(S(C)(=O)=O)cc2)C[C@@H]2CC[C@H]1N2C(=O)NCc1ccc(F)cc1	-62.9*	nt	nt	-16.2%	?	nt
S=C(Nc1ccccc1)N1CCN(C(=S)c2ccccc2)CC1	-101.7*	0.4%	7.6%[46.1 µM]	-7.9%	4.2%	?
CCn1c2ccccc2c2cc(/C=N/n3cnnc3)ccc21	-24.5	-11.6%	?	nt	7.94µM*	-14.5%
Cc1nc2nc(C)c(NS(=O)(=O)c3ccc(F)cc3)c(=O)n2[nH]1	10.7	nt	19.8%[46.1 µM]	-10.9%	nt	-2.8%[46.1 µM]
COC(=O)c1c(NC(=O)C2CC2)sc2c1CCCC2	1.5	-11.9%	nt	-8.8%	10µM*	nt
O=c1[nH]c2ccccc2n1C1CCN(C(c2ccnc3ccccc23)c2nnnn2-c2ccc3c(c2)OCCO3)CC1 (stereo not drawn)	-75.7*	nt	nt	-21.6%	nt	nt
Cc1[nH]c2ccc(C(=O)NCCCN(C)C3CCCCC3)cc2c1C	-62.1*	1.4%	?	-5.7%	-13.2%	17.0%[46.1 µM]
Cc1ccc2[nH]c(-c3cccc(N)c3)cc2c1	114.0	-1.2%	?	73.3%	-15.2%	-0.9%
COc1ccc(C2=NCCn3nc4cc([N+](=O)[O-])ccc4c32)cc1	-26.3	-0.9%	nt	8.9%	?	nt
CCC1=NN(C(=O)c2ccc(C)cc2)C(O)(c2ccc(Br)cc2)C1 (stereo not drawn)	66.5	-53.7%	-4.3%	3.4%	11.3%	7.8%
CCNC(=S)N/N=C(\C)c1ccc(N2CCOCC2)cc1	-16.0	-0.7%	3.1%	-8.5%	?	?
COc1cc(/C=N/NC(=S)NC2CC3C=CC2C3)cc(OC)c1OC (stereo not drawn)	-61.0*	1.5%	?	?	?	?
NS(=O)(=O)c1ccc(N=Cc2c(O)n(-c3ccccc3)c(=O)[nH]c2=O)cc1	-14.9	0.6%	5.3%[46.1 µM]	-7.1%	14.5%	9.9%
CN1CCN(Cc2cc(=O)oc3cc4c(cc23)CCC4)CC1	2.4	6.9%	?	10.8%	?	0.0%
Cc1cccc(C)c1NS(=O)(=O)c1cc2c3c(c1)CC(=O)N3CCC2	-65.4*	15.4%	nt	-0.3%	-10.8%	nt
COc1ccc(-c2csc(C(O)c3ccc(OC)cc3)n2)cc1 (stereo not drawn)	-71.8*	nt	nt	-24.7%	nt	nt
O=C(NCc1ccncc1)c1nc(-c2ccc(C(F)(F)F)cc2)no1	-79.1*	-1.2%	10.4%[46.1 µM]	?	?	-8.0%
SMILES	HCMV antiviral	SARS PLpro yeast	Marburg entry inh	FMDV antiviral	HCV inhibitor	LASV entry inh
Cc1ccc(C)c(NC(=O)CSc2nncn3c2cc2sccc23)c1	?	nt	nt	-11.8%	nt	0.3%[46.1 µM]
O=S(=O)(c1ccc(OCC2CO2)cc1)c1ccc(OCC2CO2)cc1 (stereo not drawn)	-68.4*	-0.1%	nt	-6.1%	-14.4%	nt
COc1cc(OC)cc(C2=Cc3ccccc3C(CC(C)=O)N2c2ccc(-c3cccs3)cc2)c1 (stereo not drawn)	?	nt	nt	-27.6%	nt	nt
Cc1cc(C=O)c(C)c2c1[nH]c1ccccc12	-3.8	nt	-2.6%	3.8%	-26.3%	?
C=CCN(c1ccccc1OC)S(=O)(=O)c1cccc(C(=O)OCC(=O)c2c(N)n(C)c(=O)n(C)c2=O)c1	-70.5*	nt	?	39.8µM*	?	?
COc1ccc(CNc2nc3c(c(=O)n(Cc4ccc(Cl)cc4)c(=O)n3C)n2C)cc1	?	3.8%	?	12.6µM*	?	?
Cc1ccc(NC(=O)C(=O)NN=C2CCCC2)cc1C	-104.0*	0.6%	?	71.0%	12.9%	-4.1%
Cc1c(O)ccc2c(CN3CCN(C/C=C/c4ccccc4)CC3)cc(=O)oc12	-60.2*	0.2%	8.91µM*	?	11.2µM*	?
CC1(C)CN(C2CCCCC2)C(=O)[C@@H]1CC(=O)Nc1ccccc1	nt	nt	nt	nt	nt	1.7%[46.1 µM]
Cc1cc(NC(=O)CSc2nc(-c3cccs3)cc(C(F)(F)F)n2)no1	?	1.5%	?	nt	?	?
Cc1cc(C)c2nc(/N=C(\N)NC(=O)Nc3ccccc3)nc(C)c2c1	?	6.7%	?	?	11.2µM*	?
COc1cc(C(C)=O)ccc1OCC(O)CN1CCN(c2cc(C)cc(C)c2)CC1 (stereo not drawn)	11.7	1.1%	nt	-29.5%	12.6µM*	nt
CC(=O)N(CCC(Cc1ccccc1)c1ccc2c(c1)OCO2)Cc1ccc(Cl)cc1 (stereo not drawn)	-32.6	-5.9%	?	?	11.2µM*	?
CCCOc1ccc(-c2nc3ccc(Br)cc3c(=O)o2)cc1	1.4	nt	nt	-7.7%	nt	-2.8%[46.1 µM]
Cc1ccc(C(=O)NCc2cccc(C(F)(F)F)c2)cc1S(=O)(=O)N1CCCCC1	-65.9*	0.4%	-6.5%[46.1 µM]	?	?	-9.4%
O=C(c1ccccc1)c1ccccc1NC(=O)C1CCCN1Cc1ccccc1 (stereo not drawn)	-60.3*	-0.6%	nt	-5.8%	?	nt
CCn1c(N)c(C(=O)Nc2ccccc2C(=O)OC)sc1=S	-1.3	-0.1%	7.3%	11.8%	10µM*	-6.9%
C=C1CCC[C@]2(C)C[C@H]3OC(=O)C(CN(Cc4ccc(OC)c(OC)c4)CC(C)O)[C@H]3CC12 (stereo partly drawn)	-99.1*	2.3%	nt	?	-27.2%	nt
Cc1cc2oc(=O)cc(CN3CCN(S(=O)(=O)c4cccs4)CC3)c2cc1C	-13.3	7.2%	14.1µM*	?	?	14.1µM*
COc1ccc2[nH]c(-c3cccc(F)c3)cc(=O)c2c1	-61.5*	-14.0%	-4.8%	55.8%	4.0%[8.37 µM]	8.1%
CCCNc1nc2c(c(=O)n(C)c(=O)n2C)n1Cc1ccc(F)cc1	-36.9	0.8%	nt	?	11.2µM*	nt
